AHR activator = activates the human aryl hydrocarbon receptor; activation, % at 5 µM; AHR-responsive luciferase reporter cells, luminescence; 320,000 tested, 2.5% active; in the data active means activation above about 47%;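 further: 0% = vehicle wells and 100% = reference agonist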
Cardio protect = myocardial damage modulation in H9c2 cells; 360,000 tested, 0.63% active; H9c2 cardiomyocytes, H2O2 injury protection, ATPLite, 2 h; protection from H2O2 cell death, % at 20 µM; AID 588492;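 active means compounds giving at least 50% protection of heart cells from peroxide-induced death in the single-dose screen, raw or plate-pattern-corrected value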;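 further: 0% = DMSO wells with peroxide and 100% = DMSO wells without peroxide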
NTR1 ag = activates human neurotensin receptor 1; NTR1-U2OS beta-arrestin-GFP spot imaging, agonist mode; P30989; activation, % at 20 µM; 330,000 tested, 0.17% active;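 active means activation at or above 40% of the spot to cytoplasm intensity ratio, with at least 20 cells analyzed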;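 further: 0% = DMSO without peptide and 100% = 100 nM NTR1 peptide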
Target sequence (P30989 whole entry, looked up): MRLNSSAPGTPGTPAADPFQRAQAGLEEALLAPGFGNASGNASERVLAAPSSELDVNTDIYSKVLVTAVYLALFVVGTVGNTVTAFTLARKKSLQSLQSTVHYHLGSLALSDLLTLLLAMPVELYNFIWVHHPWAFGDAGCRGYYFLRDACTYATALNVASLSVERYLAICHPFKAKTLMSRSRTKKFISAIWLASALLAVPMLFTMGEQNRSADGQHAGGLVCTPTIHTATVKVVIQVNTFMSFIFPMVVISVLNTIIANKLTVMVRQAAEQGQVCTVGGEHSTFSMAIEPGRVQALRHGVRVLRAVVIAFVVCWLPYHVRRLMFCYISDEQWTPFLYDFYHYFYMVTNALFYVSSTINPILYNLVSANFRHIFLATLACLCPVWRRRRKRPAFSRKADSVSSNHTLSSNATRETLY
SUMO Mot1 rescue = SUMOylation pathway inhibition by Mot1-301 growth rescue. S. cerevisiae Mot1-301 growth rescue, ATP luminescence, 38.5C; percent above DMSO median, 100 means doubled. growth rescue, % at 18.8 µM. 320,000 tested, 1% active. AID 2716;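 active means every valid replicate shows activation above 250% relative to neutral control wells; inactive means the rest, any valid replicate at or below 250%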;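 further: OY570 slx delta 5 strain wells were the positive control but not used for scaling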
AI-2 QS mod = modulates the Vibrio harveyi AI-2 quorum sensing system | activity change, % at 7.5 µM | 300,000 tested, 0.4% active | Vibrio harveyi JMH597 AI-2 luminescence/OD600 ratio, 9 h; hits give low values; strain lacks LuxN and CqsS sensors; 0 = neutral-control median; in the data active means activity change below about -75%, passing the limit was not always enough;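 further: luminescence divided by OD600 gain over 9 h not by final OD600 alone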
NR3A LBD binder = NR3A (human) ligand-binding domain modulation. Tm shift relative to glycine control, % at 25 µM. NR3A LBD differential scanning fluorimetry, Tm shift; 0% = protein alone, 100% = glycine-bound protein. 340,000 tested, 2.5% active;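 active means melting temperature shift of at least 10% of the positive control shift, at one fixed dose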
* = called active by the depositor; · = not tested or not shown. Shown are actives, neighbours in structure and some others; about 6.2% of the full set was active somewhere.

SMILES	AHR activator	Cardio protect	NTR1 ag	SUMO Mot1 rescue	AI-2 QS mod	NR3A LBD binder
COc1ccc(/C=C2\SC(=O)N(CCC(=O)Nc3ccc(S(=O)(=O)Nc4nccs4)cc3)C2=O)cc1	0.8	-20.7	0.7	245.0	16.0	11.2*
O=C(CSc1ncccc1-c1nc2ccccc2[nH]1)NCc1ccco1	21.5	16.1	1.6	-5.1	37.4	-1.3
OCc1cn(-c2ccccc2)nc1-c1ccc(-c2nn(-c3ccccc3)cc2CO)cc1	2.6	39.2	11.9	-25.0	13.5	23.6*
CCC(NS(=O)(=O)c1ccc2c(c1)NC(=O)C(C)C(=O)N2)c1cccs1 (stereo unspecified)	0.8	7.3	-2.2	-11.4	21.1	-5.0
Cc1ccc(NC(=O)c2nc[nH]c2C(=O)Nc2ccccc2F)cc1	·	-0.6	·	·	·	·
O=C(c1ccccc1-c1nc(-c2ccc(F)cc2)no1)N1CCCC1	50.2*	-6.8	-0.8	1.9	19.6	-1.3
O=C1/C(=C/c2ccco2)SC(=S)N1CCC(=O)N1CCCCC1CCO (stereo unspecified)	1.3	3.7	1.3	77.2	56.4	-2.7
COCCNC(=O)C1(C)CCCN(Cc2ccc(-n3ccnc3)cc2)C1 (stereo unspecified)	·	-1.1	·	·	·	·
O=C(NCCc1ccccc1)c1cccc(S(=O)(=O)NCc2ccccc2)c1	5.5	-3.5	-0.6	37.5	-27.6	2.8
CCCc1cc(=O)n2[nH]c(-c3ccc(C)cc3)cc2n1	68.7*	-3.6	0.8	11.2	4.6	-5.3
C=C[C@@]1(C)CC(=O)[C@]2(O)[C@@]3(C)[C@@H](O)CCC(C)(C)[C@@H]3[C@H](OC(C)=O)[C@H](O)[C@@]2(C)O1	-0.8	8.8	-1.1	-10.7	-9.3	-1.8
CC(=O)OC1CC2(C)/C(=N\O)CCC2C2CCc3cc(O)ccc3C12 (stereo unspecified)	·	2.2	2.6	3.2	11.7	-0.3
O=C(N/N=C\c1ccccc1)c1cccc(C(=O)N/N=C\c2ccccc2)n1	70.5*	-0.7	-0.9	-30.0	11.9	-0.3
COC(=O)c1ccccc1S(=O)(=O)N(Cc1cc2cc3c(cc2[nH]c1=O)OCO3)C1CCCCC1	62.7*	·	7.8	33.3	27.9	·
Cc1cc(S(=O)(=O)Nc2ccc(C(=O)NCC(c3ccco3)N(C)C)cc2)ccc1F (stereo unspecified)	-0.8	-0.5	0.4	16.9	6.5	1.0
Cc1nonc1CN(C)C(=O)c1cc(COc2ccc(F)cc2Cl)on1	5.1	-6.4	0.4	-3.0	28.2	0.7
Oc1[nH]c2ccccc2c1N=NC(=S)NCC1CCCO1 (stereo unspecified)	2.7	16.9	1.3	-2.6	4.5	6.0
COc1cccc(-c2nn3c(-c4ccccn4)nnc3s2)c1	-1.9	57.2*	-0.1	10.4	15.9	-3.1
Cc1ccc(OCCNC(=O)c2ccccc2SCC(=O)N2CCCC2)cc1	9.0	5.8	-0.5	-29.1	4.9	-0.5
COc1ccc2nc(NC(=O)c3ccc(NC(=O)C4CCCO4)cc3)sc2c1 (stereo unspecified)	14.5	35.5	-0.1	-4.1	26.6	20.1*
CCc1nnc(NC(=O)/C=C/c2cccs2)s1	52.2*	3.4	0.2	-3.6	19.8	-0.4
C/C(=N/NC(=O)c1ccco1)c1cccc(NC(=O)c2ccc(C)o2)c1	9.1	2.2	-0.5	-7.2	40.5	-8.4
O=C(Cc1nnc(NC(=O)c2ccccc2)s1)N/N=C/c1ccc(O)cc1	15.8	6.2	1.0	-7.7	-0.5	-2.0
Cc1ccc(SCCC(=O)N/N=C/c2ccccc2O)cc1	3.2	65.0*	1.9	3.3	-1.8	-32.0
O=C(COC(=O)CCC1CCCCC1)Nc1ccc(OC(F)F)cc1	3.3	-7.8	13.2	22.2	28.5	1.4
SMILES	AHR activator	Cardio protect	NTR1 ag	SUMO Mot1 rescue	AI-2 QS mod	NR3A LBD binder
CCOc1ccc(-n2nnc3c(=O)n(CC(=O)N4CCCc5ccccc54)cnc32)cc1	2.5	-10.5	17.3	-9.6	-1.0	14.8*
Cn1cnnc1SCC(=O)c1c[nH]c2ccccc12	66.8*	4.0	2.6	3.2	3.5	0.0
Cc1nn(C)c(C(=O)NC(=S)Nc2ccccc2O)c1Cl	54.2*	6.1	1.6	0.9	18.8	-9.0
CC(=O)c1c(Cl)nc2ccc(Br)cc2c1-c1ccccc1	-1.2	-9.9	3.3	6.1	16.2	-1.3
COCCn1c(=NC(=O)CCS(=O)(=O)c2ccccc2)sc2cc(C(=O)OC)ccc21	0.4	0.4	0.0	48.6	4.0	-17.7
O=C(CSc1nc2c(c(=O)n1-c1ccc(Cl)cc1)SCC2)Nc1nccs1	2.1	-5.2	·	66.4	·	15.2*
Cc1cc(N)n2nc(-c3ccccc3)cc2n1	1.5	-26.6	·	-43.9	38.8	-21.6
COCCNC(=O)c1c(N)n(CCCn2ccnc2)c2nc3ccccc3nc12	52.6*	10.2	-1.2	-20.4	15.2	2.4
Cc1ccc(OCCSCc2nnc(NC(=O)Nc3cccc(Cl)c3)s2)cc1	11.5	-18.7	4.7	-12.8	24.2	13.9*
O=[N+]([O-])c1cc(C2Nc3cccc4cccc(c34)N2)ccc1Cl	16.7	-3.2	4.2	93.8	11.0	5.7
Cc1cccc2sc(NC(=O)c3ccc(NS(=O)(=O)c4cccs4)cc3)nc12	11.2	-8.4	-0.6	27.0	12.6	35.8*
CCc1ccc2c(CC(=O)NNC(=O)c3ccncc3)coc2c1	0.6	2.8	-0.4	4.2	·	1.1
COc1ccc(-c2nc3c(c(SCC(=O)Nc4cccc(O)c4)n2)Cc2c(CO)cnc(C)c2O3)cc1	0.6	65.9*	2.2	2.7	16.4	8.1
Cc1ccccc1-n1c(SCC(=O)N/N=C/c2c(C)nn(-c3ccccc3)c2C)nc2ccccc2c1=O	-2.7	23.1	0.9	-21.9	10.4	20.5*
O=C1NC(=O)C2(Br)Nc3ccc(Br)cc3C(=O)C2N1 (stereo unspecified)	·	-2.4	·	·	·	-1.6
O=c1cc[nH]c2c1ccc1c(=O)cc[nH]c12	3.6	-0.3	-0.9	6.9	4.5	-1.8
O=C(CN(c1ccc(Cl)c(C(F)(F)F)c1)S(=O)(=O)c1ccccc1)N1CCOCC1	-0.1	-9.9	0.7	-9.0	21.9	14.0*
O=C1c2ccccc2C(=O)N1CCSc1nncs1	-1.5	-2.1	0.6	5.1	4.2	0.3
O=[N+]([O-])c1ccc(C2=NN(c3ccccc3)C(c3ccco3)C2)cc1 (stereo unspecified)	·	-6.1	·	·	-5.3	339.5*
Cc1ccc(-c2cc(N)n(-c3ccc(C)cc3)n2)cc1	51.8*	-19.6	-3.7	17.6	29.7	-10.5
Cc1ccc(NC(=O)c2nc[nH]c2C(=O)N2CCC(C)CC2)cc1	12.3	-3.0	14.8	-12.8	9.0	0.9
CCCN(CCC)CCCNC(=O)c1cc2cc3ccc(OC)cc3nc2o1	10.7	-8.2	-0.3	-3.8	15.5	4.0

Screening results deposited in PubChem BioAssay by several laboratories.
